This is part of a sample that, as a whole, favours compounds with a hit. Of some 83,000 tested, about 20% had one in any assay.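 Step 1: grow cells in 96-well plates. Step 2: add test compound at a single concentration. Step 3: incubate 48 h. Step 4: record percent growth.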 A number with no mark means an inactive call. The source made the active and inactive calls. How the source made its calls: active means growth percent below 10; inactive means the rest.

For 13 compounds, growth results are on record in PubChem BioAssay (NCI).

Among the test systems are NCI-H23 lung; NCI-H226 lung; NCI-H322M lung; HOP-62 NSCLC; NCI-H460 lung; HOP-92 NSCLC; NCI-H522 lung; A549/ATCC NSCLC; 786-0 renal; COLO 205 colon.
Common to all, as to experiment: NCI-60 one-dose screen, 48 h (100 = growth as untreated, 0 = no growth, -100 = all killed)
Holding throughout (details): 10 µM unless noted

Regarding `COc1ccc(N=C(c2ccccc2)C2C(=O)c3ccccc3C2=O)cc1`, the growth is 99.4% with NCI-H23 lung; 96.8% in the assay with NCI-H226 lung; 105% in the assay on NCI-H322M lung; 97% in the assay on HOP-62 NSCLC; 96.4% in the assay on NCI-H460 lung; -11.2% (active) in the assay on HOP-92 NSCLC. The growth was 67% in the assay on NCI-H522 lung, 93.6% in the assay on A549/ATCC NSCLC, 97.3% in the assay on 786-0 renal and 102% with COLO 205 colon.
Turning to `COc1ccc(/C=C/c2c(C(=O)/C=C/c3ccc(F)cc3)c(C)nc3ccccc23)cc1`, the growth is 47.8% in the assay on NCI-H23 lung; 67.3% in the assay on NCI-H226 lung; 82.7% in the assay on NCI-H322M lung; 57.5% with HOP-62 NSCLC; 15.9% in the assay on NCI-H460 lung; 73.5% in the assay with HOP-92 NSCLC. Moreover, the growth in the assay with NCI-H522 lung was 43.9%; with A549/ATCC NSCLC, 91.6%; with 786-0 renal, 65.4%; in the assay with COLO 205 colon, 79.8%.
For `O=C(/C=C/c1c(Cl)nc2sccn12)c1ccc(F)c(F)c1`, the growth was 67% with NCI-H23 lung; 73.2% in the assay on NCI-H226 lung; 93.1% with NCI-H322M lung; 79.8% in the assay on HOP-62 NSCLC; 79.5% in the assay with NCI-H460 lung; 50.6% in the assay with HOP-92 NSCLC. Further, the growth with NCI-H522 lung is 66.5%; in the assay with A549/ATCC NSCLC, 80.3%; in the assay on 786-0 renal, 84.7%; in the assay with COLO 205 colon it was 93%.
Take `Cc1cc(Cl)ccc1Nc1nc(C(F)(F)F)ccc1C(=O)N/N=C/c1ccc(N(C)C)cc1`: the growth was 30.5% in the assay with NCI-H23 lung; 51.1% with NCI-H226 lung; 25.7% with NCI-H322M lung; 24% with HOP-62 NSCLC; 20.3% with NCI-H460 lung; 18.7% with HOP-92 NSCLC. For the same compound, the growth was 7.24% (active) in the assay on NCI-H522 lung, 18.2% with A549/ATCC NSCLC, 16.8% in the assay on 786-0 renal and 14.9% with COLO 205 colon.
Take `COc1ccc(CN2C(=O)C(Cl)=C(Nc3cccc(C(F)(F)F)c3)C2=O)cc1`: the growth in the assay with NCI-H23 lung is 36.8%; in the assay on NCI-H226 lung, 49.5%; in the assay with NCI-H322M lung, 84.3%; in the assay on HOP-62 NSCLC it was 28.3%; in the assay with NCI-H460 lung it was 22%; with HOP-92 NSCLC, -17.2% (active). Also, the growth in the assay with NCI-H522 lung was 40.6%; in the assay with A549/ATCC NSCLC, 59.2%; with 786-0 renal, 37.8%; with COLO 205 colon it was 36.5%.
For the compound `COCCN(C(=O)c1ccc(F)cc1F)c1c(N)n(Cc2ccccc2)c(=O)[nH]c1=O`, the growth is 95.4% in the assay on NCI-H23 lung; 94.7% in the assay on NCI-H226 lung; 99.8% in the assay on NCI-H322M lung; 103% in the assay on HOP-62 NSCLC; 116% in the assay on NCI-H460 lung; 59.3% in the assay on HOP-92 NSCLC. The growth in the assay with NCI-H522 lung is 98.3%; with A549/ATCC NSCLC, 101%; with 786-0 renal it was 102%; with COLO 205 colon, 124%.
Consider `COc1cc(/C=C2\C(=O)ON=C2C)cc(OC)c1OC`, for which the growth was 98.6% in the assay with NCI-H23 lung; 100% in the assay on NCI-H226 lung; 95.1% in the assay with NCI-H322M lung; 97% with HOP-62 NSCLC; 110% in the assay on NCI-H460 lung; 87.8% with HOP-92 NSCLC. The growth in the assay with NCI-H522 lung is 98.5%; in the assay with A549/ATCC NSCLC it was 96.1%; with 786-0 renal, 103%; in the assay with COLO 205 colon, 105%.
On to `CC1=C(SCCC(=O)OC(C[Se]C2=C(C)C(=O)c3ccccc3C2=O)C(=O)NCCCCCC(=O)OCc2ccccc2)C(=O)c2ccccc2C1=O` (centres undefined), for which the growth is 15.2% in the assay on NCI-H23 lung; 93.4% with NCI-H226 lung; 8.06% (active) with NCI-H322M lung; 12.8% in the assay with HOP-62 NSCLC; 10.9% in the assay with NCI-H460 lung; 58.4% in the assay with HOP-92 NSCLC. For the same compound, the growth was 20.7% in the assay with NCI-H522 lung, 22.2% in the assay on A549/ATCC NSCLC, 40.1% in the assay with 786-0 renal and 40% in the assay on COLO 205 colon.
With `CCN(CC)CCN1CC(O)=C(c2nc(-c3ccc(Cl)cc3)cs2)C1=N`, the growth in the assay on NCI-H23 lung was 65.2%; in the assay on NCI-H226 lung it was 99.2%; with NCI-H322M lung, 15.6%; with HOP-62 NSCLC, -53.3% (active); in the assay on NCI-H460 lung, 8.48% (active); with HOP-92 NSCLC it was -44.3% (active). Also, the growth was 49.8% in the assay with NCI-H522 lung, 46.8% with A549/ATCC NSCLC, -68.5% (active) with 786-0 renal and -58.3% (active) in the assay on COLO 205 colon.
In the case of `CC(=O)c1nc(Nc2ccc(C)cc2)sc1C`, the growth in the assay on NCI-H23 lung is 90.9%; in the assay with NCI-H226 lung it was 81.7%; in the assay with NCI-H322M lung, -98.9% (active); in the assay with HOP-62 NSCLC, 85.7%; in the assay on NCI-H460 lung it was 104%; with HOP-92 NSCLC it was 73.2%. The growth is 86.9% in the assay with NCI-H522 lung, 96.7% with A549/ATCC NSCLC, 98.1% in the assay with 786-0 renal and 105% with COLO 205 colon.
Turning to `Cn1cc2c(c1)-c1nc(Nc3ccccc3)ncc1CC2`, the growth in the assay on NCI-H23 lung was 38.3%; with NCI-H226 lung, 51.7%; in the assay with NCI-H322M lung, 52.9%; with HOP-62 NSCLC, 69.2%; in the assay with NCI-H460 lung, 42.5%; in the assay on NCI-H522 lung it was 84.9%. Moreover, the growth was 72% in the assay on A549/ATCC NSCLC, 87.2% with 786-0 renal and 76.7% in the assay with COLO 205 colon.
For `C=C(C)[C@@H]1CC[C@]2(C(=O)NC3CCCCC3)CC[C@]3(C)[C@H](CC[C@@H]4[C@@]5(C)CCCNC(C)(C)[C@@H]5CC[C@]43C)[C@@H]12`, the growth in the assay with NCI-H23 lung is 76.7%; in the assay with NCI-H226 lung, 63%; with NCI-H322M lung it was 65.7%; in the assay on HOP-62 NSCLC, 80.4%; in the assay with NCI-H460 lung, -56.5% (active); with HOP-92 NSCLC, 62.3%. The growth is 60% in the assay on NCI-H522 lung, 41.2% in the assay on A549/ATCC NSCLC, 62.7% in the assay on 786-0 renal and -63.1% (active) in the assay with COLO 205 colon.
Take `CC/C=C1/C(=O)C=C[C@@H]1C/C=C\CCCC(=O)O`: the growth was 85.5% in the assay with NCI-H23 lung; 93.3% in the assay on NCI-H226 lung; 113% in the assay on NCI-H322M lung; 80.4% in the assay on HOP-62 NSCLC; 97.1% in the assay on NCI-H460 lung; 121% in the assay with HOP-92 NSCLC. Also, the growth in the assay with NCI-H522 lung is 24%; in the assay on A549/ATCC NSCLC, 87.9%; with 786-0 renal, 102%; in the assay with COLO 205 colon, 108%.
